# Experimental data published in the supplement of paper PMC6555819.
# Assays:
# Test in all cases: PBM binding z-score (relative to random genomic background probes); higher = stronger binding; sequences stand for … in GC…GCGATTGACAGCGTAGAATGAAGG
# [1] = system: PPARg:RXRa DBDmut IVT, anti-RXR (DBD mutation: RXRa K156A/R161A, NR concentration 270 nM, RXRa partner concentration 90 nM)
# How it was run: (§1)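 Regression normalization was applied to scanned fluorescence from custom Agilent 4×180K protein-binding microarrays. Before scanning, arrays were incubated 1 h with ligand-free nuclear receptor dimers, and binding was detected with antibodies against each partner (one per run). Binding z-scores use the random background probes as reference.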
# [2] = system: PPARg:RXRa IVT, anti-PPARg (NR concentration 270 nM, RXRa partner concentration 90 nM)
# How it was run: as §1
# [3] = system: PPARg DBDmut:RXRa IVT, anti-PPARg (DBD mutation: PPARg1 K132A/R137A, NR concentration 270 nM, RXRa partner concentration 90 nM)
# How it was run: as §1
# [4] = system: PPARg DBDmut IVT, anti-PPARg (DBD mutation: PPARg1 K132A/R137A, NR concentration 270 nM)
# How it was run: as §1
# [5] = system: PPARg homodimer (NR concentration 180 nM)
# How it was run: as §1
# [6] = system: PXR:RXRa (NR concentration 270 nM, RXRa partner concentration 90 nM)
# How it was run: as §1
# [7] = system: PXR homodimer (NR concentration 270 nM)
# How it was run: as §1
# [8] = system: RARa:RXR (NR concentration 270 nM, RXRa partner concentration 90 nM)
# How it was run: as §1
# [9] = system: RARa homodimer (NR concentration 270 nM)
# How it was run: as §1
# [10] = system: RARb:RXRa (NR concentration 270 nM, RXRa partner concentration 90 nM)
# How it was run: as §1
# [11] = system: RARb homodimer (NR concentration 270 nM)
# How it was run: as §1
# [12] = system: RARg:RXRa (NR concentration 270 nM, RXRa partner concentration 90 nM)
# How it was run: as §1
# [13] = system: RARg homodimer (NR concentration 270 nM)
# How it was run: as §1
# [14] = system: RXRa DBDmut IVT, anti-RXR (DBD mutation: RXRa K156A/R161A, NR concentration 90 nM)
# How it was run: as §1
# [15] = system: RXRa homodimer (NR concentration 180 nM)
# How it was run: as §1
# [16] = system: THRa:RXRa (NR concentration 90 nM, RXRa partner concentration 90 nM)
# How it was run: as §1
# [17] = system: THRa homodimer (NR concentration 90 nM)
# How it was run: as §1
# [18] = system: VDR homodimer (NR concentration 270 nM)
# How it was run: as §1
Sequence,PBM binding z-score [1],PBM binding z-score [2],PBM binding z-score [3],PBM binding z-score [4],PBM binding z-score [5],PBM binding z-score [6],PBM binding z-score [7],PBM binding z-score [8],PBM binding z-score [9],PBM binding z-score [10],PBM binding z-score [11],PBM binding z-score [12],PBM binding z-score [13],PBM binding z-score [14],PBM binding z-score [15],PBM binding z-score [16],PBM binding z-score [17],PBM binding z-score [18]
AGATGTAGGTTATCGGGTCATTCAGTTTGCGCAT,7.36,7.13,2.95,1.82,2.53,4.02,7.55,4.01,1.35,2.73,3.17,3.19,2.6,1.75,3.47,3.46,2.87,3.92
TCATATAAGTAAAGGTGAAAGTCGAACGATATGA,2.2,1.58,1.17,1.46,0.731,0.97,0.241,1.59,0.59,1.99,1.41,1.5,1.25,0.638,2.04,1.18,-0.569,-0.0399
TCTATTAGTTGAGGGGCAACCGACGAGTCCGTTT,2.72,0.341,0.599,1.29,1.09,0.857,0.479,0.515,0.621,0.903,0.835,0.29,0.252,1.83,0.746,0.432,0.237,1.19
CATGCTAGGTCAATGGTCAGCTAAAGCAGCTCGC,3.11,3.53,-0.274,-0.0398,1.14,0.721,-0.406,1.82,-0.113,3.87,3.11,3.81,4.43,1.63,2.29,2.38,0.438,0.0964
CGAACTAGGTAATCCAGGACAGTGAATACATTGA,5.67,4.69,0.81,0.796,0.0161,-0.34,-0.311,-0.156,0.04,0.0507,-0.194,0.0775,0.29,0.502,-0.0168,1.85,0.946,-0.254
AGAATGAGGTTACCAAAGATGAGGGAAACGCTTG,3.67,3.1,1.29,0.621,0.657,1,0.117,1.79,0.142,2.14,0.76,1.85,1.54,1.22,2.43,2.55,0.977,0.767
TCTAGCAGGCCGGAGGGTCACTCAAGAGGTACGG,0.524,-0.0805,-0.889,-1.31,0.278,0.98,-0.311,1.65,-0.429,1.74,2.33,2.01,1.52,0.00965,2.13,1.44,-0.391,0.104
CCTTACGGGTAAAGGTTATAGCACGGGTGGTACG,-0.138,1.7,-0.079,-0.348,1.08,1.1,0.1,2.04,0.398,1.82,1.5,2.02,1.06,-1.08,2.34,1.31,0.0229,0.43
ACTAGCAGGACAAGGGTCACTCAAGATTAGTCCG,0.93,3.2,-0.0211,-0.445,2.71,3.31,0.0433,4.23,0.605,3.47,3.75,4.12,3.61,0.928,3.68,3.04,0.529,2.01
ATCGAAAGGACGAGGTGAGTATAGAGAAAGGGAA,0.186,0.649,0.713,0.658,0.139,-0.25,0.286,0.04,0.504,1.31,0.703,0.958,1.48,-0.386,0.312,1.27,0.739,0.284
TCATATAGGTAATACAGGTGCAAGTCGGCATCTA,3.87,2.67,1.02,0.643,0.337,1.07,0.613,0.828,1.43,0.563,0.266,0.587,0.617,1.65,0.938,1.16,-0.0511,1.03
TCATACAGGTAATACAGGTGAAAGTCGGCATCTA,3.1,2.32,1.11,1.28,1.24,0.855,0.48,1.23,1.28,0.835,0.84,0.731,0.586,1.65,1.23,1.18,0.583,0.391
CGTCAAAGTTCAAGGTAACGAAACAGAAAGCAGC,0.745,2.29,0.604,0.231,3.5,3.94,2.79,3.53,1.57,5.11,3.67,5.6,6.29,4.46,5.13,2.9,0.933,2.99
AGTCAAAGTGCACTAGGTAACGTAAGATTCAGCT,1.83,3.56,0.58,-0.0287,0.167,0.215,0.189,0.315,-0.372,1.53,0.614,0.916,1.26,0.965,0.453,0.43,-0.285,0.442
CCGACTGGGGCATAAGGTTGCCATAAGCCAGCCC,2.51,2.07,-0.622,-1.53,-0.22,-0.532,-0.499,0.0769,-0.329,0.569,0.294,0.249,0.278,-0.617,-0.0266,0.276,-0.00565,-0.0503
GGACCGAGGGCAAAGTTGATAGCATCTGTCGACG,0.973,1.67,-0.427,-0.551,0.198,1.04,-0.387,1.26,-0.439,2.4,1.42,2.15,1.79,2.07,2.15,1.04,-0.484,1.07
CGTCCAAGGTCAGCAGGTAAGTGAAAGCGACGTG,2.46,2.83,0.325,-0.0804,2.47,2.54,-0.0164,3.47,1.22,5,3.74,5.27,5.92,2.48,3.94,3.46,2,0.856
CCTGACGGGTCACGAGGTTATAGCACGACGAGCG,2.13,3.75,0.388,0.539,3.04,4.13,0.0429,5.48,1.05,4.32,3.55,5.83,5.33,1.42,6.19,3.3,1.14,1.87
CTCGAAAGGTCGTGCTCAGGTGAGTGTACCAAAC,1.29,1.94,-0.0151,0.438,1.83,3.52,0.0812,4.32,0.202,4.01,3.22,5.21,4.01,2.21,4.95,4.11,1.21,1.26
AATACAGGATCATCGTAGGCCAGAGTACGCACAG,-0.0409,0.414,0.728,0.381,0.342,0.111,0.257,0.723,0.87,0.16,0.484,0.381,0.569,0.155,0.54,1.59,-0.259,0.692
GCAGTCAGGTGAAACGCAGGTAACTCAGGGTGGC,1.84,0.996,-0.763,-0.908,-0.83,-0.443,-0.701,0.159,-1.13,1.03,0.205,0.634,0.376,-0.235,0.237,1.8,0.308,-0.682
CCTACTGGCCCAAGGTCATTGATCAGTCAAAGCA,-0.104,1.17,-0.998,-0.271,2.64,3.52,1.68,3.36,0.651,3.4,3.58,3.48,2.65,1.58,3.16,3.57,2.81,2.79
CCGACTGGGGCAGAGGTTACCATACTCAGTACGA,3.08,4.26,-0.117,-0.682,1.22,0.917,-0.23,1.94,-0.251,1.34,1.64,1.81,1.16,0.0849,2.24,1.14,0.0259,0.131
CGTCCAAGGTCAATGCTAGGTCAGTGACAGCATT,3.59,4.07,0.933,0.0917,5.74,4.98,1.04,6.17,2.41,5.26,4.95,7.61,6.78,3.65,5.25,4.63,2.99,2.97
ACATGTAGGTTATCGGGTCATTCAGTTTGCGCAT,6.89,6.82,3.46,3.12,5.01,4.02,6.61,3.88,2.25,2.61,3.23,3.35,2.41,1.87,3.6,3.32,3.05,4.06
GAAGACAGGTGAAACGCAGGTAACTCAGGGTGGC,0.674,1.15,0.0757,-0.907,-0.0582,-0.0972,-0.579,0.542,-0.418,0.745,0.467,0.851,0.0189,-0.671,0.66,1.49,-0.0479,-0.373
ACTTACGGGTCAACGAGTTTATAGCACGCGTATA,3.67,3.98,1.94,1.27,1.4,5.9,9.25,4.24,0.513,4.14,3.4,5.13,5.14,3.3,5.62,3,0.511,6.13
ATACCAAGGTGATCGTGAGGTCCTTGATACTAAC,0.257,0.989,0.0116,-0.0653,-0.043,0.241,0.00841,0.662,0.0164,0.729,0.337,0.376,0.386,0.0286,0.487,1.94,0.903,0.291
CGTTCAAGGTCAGAGAGGTCAGTGAATGCCGAGT,3.67,4.41,1.75,1.56,5.16,6.25,12.2,5.57,2.45,5.45,5.35,6.32,7.17,3.83,5.61,4.37,3.21,5.8
